Experimental findings from PubChem BioAssay AID463215 (Sanford-Burnham Center for Chemical Genomics, 2010) are described below.

Out of some 4,600 compounds screened, about 2,900 (63%) were called active.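 The calls were made as follows: active = inhibition of yeast growth at or above a set limit in either of two replicates at 10 µM; inactive = the rest.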 The set was probably picked from earlier hits. A selection follows.

The nature of the experiment: growth inhibitors of wild-type TIM10 yeast, confirmation, counter-screen for tim10-1 synthetic lethality project, single concentration, luminescence, S. cerevisiae (AID 463215).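 Also: isogenic wild-type TIM10 control yeast grown in succinate dextrose medium; 0% = yeast with DMSO and 100% = medium wells lacking yeast.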 Conditions: S. cerevisiae tim10 strain growth, BacTiter-Glo luminescence, 24 h; at 10 µM; stronger effect = higher value. (The purpose of a counterscreen is to sort out artefacts and off-target activity.)
Turning to `NC(=S)N/N=C/c1coc2cc(Cl)ccc2c1=O`, the inhibition is 50.8% (active).
As to `COc1cc(Br)cc(/C=N/c2ncn[nH]2)c1O`, the inhibition was 35% (active).
As for `O=C(Nc1ccc(NC(=O)c2cccs2)cn1)c1ccco1`, the figure is 32.2% (active); as for `CSC1=N/C(=C\C=C\c2cccs2)C(=O)S1`, 56.8% (active); as for `C=CCNC(=S)NNC(=O)COc1c(Cl)cc(Cl)cc1Cl`, 2.85% (inactive).
Regarding `COc1ccc(C(=O)COC(=O)c2ccc([N+](=O)[O-])s2)cc1OC`, the inhibition is 81.8% (active).
As for `Cc1[nH]c(=O)c(C(=O)/C=C/c2ccccc2)c2c1CCCC2`, the figure is 38.8% (active); as for `CN(C)CCCN(C(=O)c1ccc(S(=O)(=O)N2CCCc3ccccc32)cc1)c1nc2ccc(F)cc2s1`, 41.4% (active).
As for `S=C(NCCCc1ccccc1)Nc1ccc(Br)cc1`, the figure is 31.7% (inactive); as for `CCOC(=O)CNC(=O)CSc1ncccc1-c1nc2ccccc2[nH]1`, 1.05% (inactive).
The result for `O=C(Nc1cccc(Cl)c1)C1CCCN(c2cnccn2)C1` (configuration not stated) reads 5.7% (inactive); that for `N#C/C(=C\c1cccnc1)C(=O)Nc1ccc(SC(F)F)cc1`, 42.2% (active); that for `O=C(Nc1ccc(C(F)(F)F)cc1)c1cccc(-n2cnnn2)c1`, 23.1% (inactive).
Regarding `CC1CC(=S)Nc2ccccc2N1Cc1ccccc1` (configuration not stated), the inhibition is -14.8% (inactive).
The result for `O=C(Nc1ccc(Cl)c(Cl)c1)N1CC=C(c2ccccc2)CC1` reads 33.3% (active).
The result for `CNC(=S)N/N=C/c1cn(Cc2ccc(C)cc2)c2ccccc12` reads 53.4% (active); that for `O=[N+]([O-])c1ccccc1S(=O)(=O)Nc1cccc2cccnc12`, 19.5% (inactive).
The result for `Cc1onc(NC(=O)c2ccc([N+](=O)[O-])o2)c1Br` reads 53.8% (active); that for `Cc1cc(C)n(-c2nc(SCC(=O)N3CCCC3)c3c4c(sc3n2)CCCC4)n1`, 23.4% (inactive); that for `CC(=NCc1ccco1)c1c(C(F)(F)F)[nH]n(-c2nc3ccccc3s2)c1=O`, 57.4% (active).
With `Cc1ccc2nc(-c3ccc(SCC(=O)Nc4cc(C)on4)nc3)[nH]c2c1`, the inhibition is 2.7% (inactive).
The result for `COc1ccc(/C(N)=N/OC(=O)CCCc2ccccc2)cc1` reads 39.8% (active).
The result for `O=C(ON=C1CCN(S(=O)(=O)c2ccccc2)CC1)c1ccc(Cl)cc1` reads 62.2% (active); that for `Cc1cc(C)c(S(=O)(=O)c2ccccc2)c(OC(=O)c2c(F)cccc2Cl)n1`, -5.1% (inactive).
As for `Fc1ccc(-n2c(Cc3ccccc3)nnc2SCc2nc(-c3ccc(Cl)cc3)no2)cc1`, the figure is 37.8% (active); as for `c1ccc(-c2nnc3n2NC(c2ccc4c(c2)OCO4)S3)cc1` (configuration not stated), 59.1% (active); as for `COc1ccc2[nH]cc(/C=C(/C#N)S(=O)(=O)c3ccccc3)c2c1`, 38% (active).
For `NS(=O)(=O)c1ccc(NC(=S)Nc2ccc(Br)c(Cl)c2)cc1`, the inhibition is 16.9% (inactive).
As to `COc1ccc(C(=O)Nc2ccccc2C(=O)N/N=C/c2ccccc2OC)cc1`, the inhibition is 43.1% (active).
The result for `Cc1ccccc1OCC(=O)Nc1ccc(N2CCN(C(=O)C(C)C)CC2)c(Cl)c1` reads 62.8% (active).
With `CC(=NCc1ccc2c(c1)OCO2)C1=C(O)c2ccccc2C1=O`, the inhibition is 66.2% (active).
The result for `CCC(C)(C)n1nnnc1CN1CCN(c2nc3ccc(C)cc3cc2C#N)CC1` reads 24.8% (inactive); that for `CC(C)(C)C(=O)c1cnc(Nc2ccccc2)s1`, 21.1% (inactive).
Take `c1ccc(-c2nccc(-c3ccc(-n4cnc5ccccc54)cc3)n2)nc1`: the inhibition was -3.75% (inactive).
As to `CCCc1[nH]nc2c1C(c1ccc(Br)s1)C(C#N)=C(N)O2` (configuration not stated), the inhibition is 73.4% (active).
As for `Nc1cc(OC(=O)c2ccccc2Br)nn1S(=O)(=O)c1ccccc1`, the figure is 48% (active); as for `CC(C)Oc1c(Br)cc(Br)cc1/C=N/NC(N)=S`, 23.6% (inactive); as for `O=C(NC(Nc1nc2ccc([N+](=O)[O-])cc2s1)(C(F)(F)F)C(F)(F)F)c1ccccc1`, 77.7% (active).
With `Cc1nnnn1/C(=C\c1ccccc1)C(=O)OCC(=O)N1CC2(C)CC1CC(C)(C)C2` (configuration not stated), the inhibition was 50.7% (active).
The result for `Nc1cccc(-c2cc(-c3ccccc3)nc(-c3cccc(N)c3)n2)c1` reads 36.6% (active); that for `Cc1[nH]c2ccccc2c1C(=O)COC(=O)c1c(-c2ccccc2)noc1C`, 36.8% (active); that for `CC(C)c1ccc(NC(=S)NC2CC3C=CC2C3)cc1` (configuration not stated), 35.2% (active).
`COc1ccc(Cn2c(-c3ccc(Cl)cc3)c[n+]3ccccc23)cc1`: the inhibition is 34.7% (active).
With `COc1ccc2nc(N3CCN(C(=O)c4ccc([N+](=O)[O-])o4)CC3)sc2c1`, the inhibition is 82.2% (active).
As for `COc1ccc(/C=C(\C#N)C(=O)ONC2=NCCCCC2)cc1`, the figure is 59% (active).
Consider `COc1ccc(Oc2cn[nH]c2-c2ccc(OC)cc2O)cc1`, for which the inhibition is 31% (active).
Regarding `COc1ccc(NC(=S)NCC2CCN(c3ccc(OC)cc3)C2)cc1` (configuration not stated), the inhibition is -5.6% (inactive).
The result for `CCc1ccc(OCC(=O)NCC(c2ccc(Cl)cc2)N2CCCCC2)cc1` (configuration not stated) reads 44% (active); that for `Fc1cccc(Cl)c1CSc1ccc(-c2ccco2)nn1`, 35.9% (active).
As to `O=C(Nc1nc(-c2ccco2)c(-c2ccco2)s1)c1ccco1`, the inhibition was 39.9% (active).
For `Cc1ccc(NC(=O)c2cccs2)cc1S(=O)(=O)N(C)C`, the inhibition was -1.3% (inactive).
The result for `O=C(Cc1ccccc1)NC(=S)Nc1ccc(N2CCCCC2)cc1` reads 39.8% (active); that for `Cc1nc(-c2ccc(NC(=O)c3cccs3)cc2)cs1`, -32.7% (inactive).
The result for `CCOc1ccccc1/C=c1\sc2nc(-c3ccco3)nn2c1=O` reads 48.9% (active); that for `O=C1Oc2ccccc2C(=O)/C1=C/c1ccccc1O`, 57.5% (active).
As for `O=C(N/N=C/c1c[nH]c2ccccc12)c1cc2ccccc2o1`, the figure is 22.9% (inactive).
Take `CCc1cc(C(N)=O)c(NC(=O)c2ccc(OC)cc2)s1`: the inhibition was 59.7% (active).
As for `O=C(Oc1ccc([N+](=O)[O-])cc1)c1ccc2ccccc2n1`, the figure is 33.2% (active).
As for `Cc1cc(C)nc(S/C=C/C(=O)c2ccccc2)n1`, the figure is 60.8% (active); as for `Cc1nc2sc(C(=O)c3ccccc3)c(N)c2c2c1CCCC2`, 23% (inactive).
As for `O=C(NNc1c2ccccc2nc2ccccc12)c1cc2ccccc2cc1O`, the inhibition was -21.2% (inactive).
Turning to `Cc1ccc(-c2nn(C(C)(C)C)c3ncnc(N)c23)cc1`, the inhibition is 54.8% (active).

One may read the inhibition as the relative decrease from the control value, in per cent.
